# Screening results deposited in PubChem by Broad Institute.
# A selection follows.
# aSyn UTR act = Activators working through SNCA 5'UTR binding (MLPCN). alpha-synuclein 5'UTR reporter, activators screen. activity score, % (tested at 7.5 µM), hits read low. hit rate 7.1% among 300,000; in the data active means activity score below about -60%
# Numbers without * were called inactive.
SMILES,aSyn UTR act
O=C(Nc1nc(COc2ccccc2)cs1)C12CC3CC(CC(C3)C1)C2,-147*
O=C(Nc1ccc2c(c1)OCCO2)C(=S)NCc1ccccc1,-96*
O=C(NCCS(=O)(=O)NCCc1ccccc1)c1ccc2c(c1)OCO2,-120*
COc1cc(/C=N/NC(=O)c2cccc(C)c2)ccc1OCC(=O)Nc1ccccc1,-128*
C/C(=N\Nc1nnc2c3ccccc3n(C)c2n1)c1ccc(C)o1,-85*
COc1ccccc1CNC(=O)[C@@H]1CCCN1S(=O)(=O)c1ccc(C)cc1,-113*
COc1ccc2oc(C(=O)Nc3ccc(C)cn3)c(C)c2c1,-124*
CCCN1C(=O)c2cc(C(=O)NC3CCCCCC3)ccc2C1O (stereo not drawn),-81*
O=c1cc(-c2ccccc2)[nH]c2cc(Cl)ccc12,104
c1cncc(-c2nc3ccccc3[nH]2)c1,-88*
O=C(Nc1ccon1)c1sc2cc(Cl)ccc2c1Cl,-84*
O=C(CSc1nc(-c2ccc(F)cc2)cs1)N1CCOCC1,-119*
Cc1ccc(-c2noc(CN3CCCCC3)n2)cc1,-126*
CC1Oc2ccccc2N(CC(=O)Nc2ccc3c(c2)OCCO3)C1=O (stereo not drawn),-77*
Cc1ccc(C(=O)NC2CCCCC2)cc1,-94*
COc1ccc(NC(=O)CSc2ccccc2)c([N+](=O)[O-])c1,-106*
CCCC(=O)NC(c1ccc(OC)cc1)c1ccc2cccnc2c1O (stereo not drawn),129
CCn1c(COc2ccccc2C)nc2ccccc21,-131*
O=C(Nc1ccc(S(=O)(=O)N2CCc3ccccc32)cc1)c1ccc2c(c1)OCO2,-73*
COc1ccc(/C=C/C(=O)Nc2ccc(-n3nncc3-c3ccc(OC)c(OC)c3)cc2)cc1OC,59
O=C(Nc1nc2ccsc2c(=O)s1)c1ccc(F)cc1Cl,-117*
CC(C)(C)c1ccc(/C=C/C(=O)c2ccc(NC3=NCCCS3)cc2)cc1,-107*
O=C(Nc1ccccc1)C1=C[C@H](c2ccc3c(c2)OCO3)C[C@H](OCCCCO)O1,-89*
Cc1ccc(Oc2nccc(-c3ccc(Cl)cc3)n2)cc1,-67*
CC(=O)NC1=NN(C(C)=O)C(c2ccc(C(C)C)cc2)S1 (stereo not drawn),-77*
SMILES,aSyn UTR act
COc1ccc(NC(=O)c2ccc3ccccc3n2)cc1S(=O)(=O)N1CCCCC1,-122*
CCOC(=O)C(=CNc1ccc2c(c1)CCN2C(C)=O)C(=O)OCC,-78*
Cc1cccc(NC(=O)c2cnc3scc(C)n3c2=O)c1,-181*
Cc1ccc(S(=O)(=O)Nc2cc(-c3nn(C)c(=O)c4ccccc34)ccc2N2CCOCC2)cc1,78
Cc1ccc(/C=C(\C#N)c2nc3ccccc3[nH]2)s1,-229*
O=C(Nc1nc2c(F)cccc2s1)c1ccc([N+](=O)[O-])o1,-95*
O=C(OCC(=O)N1CCCC1=O)c1nc(Cl)c(Cl)c(Cl)c1Cl,-131*
Cc1nc(NC(=O)C2CC2)sc1C(=O)Nc1ccccc1Cl,-164*
Clc1nc(-c2cccnc2)nc2scc(-c3ccccc3)c12,-134*
Cn1cnc2cc(NC(=O)c3cccs3)ccc21,-97*
O=C(Nc1ccccn1)c1ccc(Br)c(S(=O)(=O)N2CCCC2)c1,-65*
O=C1c2ccccc2C(=O)N1CCOc1ccccc1,-96*
CN(C)c1ccc(/C=N/NC(=O)c2cc(-c3ccc4c(c3)OCO4)n[nH]2)cc1,-137*
COc1c(O)ccc(/C=C(\C#N)c2nc3ccccc3[nH]2)c1[N+](=O)[O-],-92*
O=C(NCC(=O)N1CCN(c2ccccc2O)CC1)c1cccs1,-63*
Cc1cc(C(=O)Nc2ccc3c(c2)CCC3)ccc1[N+](=O)[O-],-187*
CC(=O)Oc1cc(OC(C)=O)c2c(=O)c(-c3ccc4c(c3)OCCCO4)c(C)oc2c1,-88*
CC(C)(C)C(=O)NC(=S)NCCc1ccccc1,-92*
Cc1c(OCC(=O)C(C)(C)C)ccc2c3c(c(=O)oc12)CCCC3,-97*
COc1ccccc1C(=O)C1CCCN(C(=O)Nc2ccccc2F)C1 (stereo not drawn),-64*
CSc1nc2sc3c(c2c(=O)n1C)CCC(C)C3 (stereo not drawn),-165*
O=C(Nc1nc2ccc(F)cc2s1)C1CCCO1 (stereo not drawn),-145*
CCc1cc2c(=O)n(C(C)C(=O)OC3CCCCC3)cnc2s1 (stereo not drawn),-137*
O=c1sc(N2CCN(c3ccc(F)cc3)CC2)nc2ccsc12,-179*
CC(=O)Nc1cccc(C(=O)/C=C/c2ccc[nH]2)c1,-90*
SMILES,aSyn UTR act
CC(C)=C1C2C=CC1C(C(=O)Nc1cccc(C)c1)C2C(=O)O (stereo not drawn),-62*
Cc1cc2cc(CCNC(=O)c3cccs3)c(=O)[nH]c2cc1C,-149*
OC(COc1ccc(Cl)cc1)CSc1ccccn1 (stereo not drawn),-90*
Cc1noc(/C=C/c2ccc(-c3ccccc3Cl)o2)c1[N+](=O)[O-],-63*
COc1ccc(/C=N/NC(=O)COc2ccccc2-c2ccccc2)cc1,70
O=C(Nc1ccc(N2CCOCC2)cc1)NC1CCCCC1,-78*
CC(=O)c1cnc2cc(-c3ccc(C)cc3)nn2c1C,-243*
Cc1cccc(NC(=O)Nc2ccc(C)cc2Br)c1,-79*
Cc1ccc(NC(=O)Cc2cccs2)cc1Cl,-116*
